Source: PubChem BioAssay
NPR1 antag: antagonists of human natriuretic peptide receptor Npr1; HEK293 hNpr1 GloSensor cGMP, ANP-stimulated luminescence; Potency, µM (doses to about 46.3 µM), for inactives: top-dose activity change, negative = inhibition, usual class: inhibitors; 76,000 compounds, 1.6% hits; calls by dose curve; note: nearly all actives have a fitted effect of over 60% in size
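HEK293 cells stably expressing human Npr1 and cGMP GloSensor pGS-40F, loaded 2 h with 2% GloSensor reagent, given compound 30 min at room temperature. Luminescence read before and 20 min after 0.1 nM hNppA.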
HEK cytotox: kills HEK 293 cells; HEK 293 viability, ATP luminescence (CellTiter-Glo), 48-72 h; 94,000 compounds, 6.6% hits; Potency, µM (titrated, usually from 115 µM), without a hit: at the highest dose activity change, negative = cytotoxicity, hits mostly inhibitors; AID 1345083; note: nearly all actives have a fitted effect of over 60% in size
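HEK 293 cells at 250 cells/well were exposed to compounds by pintool transfer for 48 or 72 hr at 37 degree Celsius, 5% CO2. Viability was read as ATP-coupled luminescence with CellTiter-Glo after 10 min at room temperature.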
3T3 cytotox: kills NIH 3T3 cells. Potency, µM (highest dose often 96.7 µM), for inactives: top-dose activity change, negative = cytotoxicity, most hits filed as inhibitors. 94,000 compounds, 4.3% hits. NIH 3T3 viability, CellTiter-Glo ATP luminescence, 48-72 h; note: nearly all actives have a fitted effect of over 55% in size
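NIH 3T3 cells at 400 cells/well received 23 nL of compound by pintool and were incubated 48 or 72 h at 37 °C. Viability was read as ATP-coupled CellTiter-Glo luminescence.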
FLuc inh: Photinus pyralis luciferase inhibition | P08659 | purified P. pyralis luciferase, luminescence, biochemical | Potency, µM (titrated, usually from 115 µM), most hits filed as inhibitors | 76,000 compounds, 2.5% hits | AID 1347043; note: nearly all actives have a fitted effect of over 65% in size
Target sequence (P08659 whole entry, looked up): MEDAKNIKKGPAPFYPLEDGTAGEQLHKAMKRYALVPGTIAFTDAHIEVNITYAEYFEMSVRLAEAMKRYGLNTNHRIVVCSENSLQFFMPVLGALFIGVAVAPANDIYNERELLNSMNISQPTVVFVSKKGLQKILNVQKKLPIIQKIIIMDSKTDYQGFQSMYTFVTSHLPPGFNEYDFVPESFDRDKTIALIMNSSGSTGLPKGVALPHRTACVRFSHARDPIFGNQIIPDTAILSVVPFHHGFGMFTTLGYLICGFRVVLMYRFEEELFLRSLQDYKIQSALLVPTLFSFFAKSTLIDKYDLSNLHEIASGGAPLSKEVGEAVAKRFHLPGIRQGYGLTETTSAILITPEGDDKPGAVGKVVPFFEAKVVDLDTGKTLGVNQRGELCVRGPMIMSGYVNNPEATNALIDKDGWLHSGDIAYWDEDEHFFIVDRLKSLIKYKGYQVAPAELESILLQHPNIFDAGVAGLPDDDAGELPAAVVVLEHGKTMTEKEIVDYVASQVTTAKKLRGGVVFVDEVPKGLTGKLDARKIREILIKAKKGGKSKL
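Purified P. pyralis luciferase (10nM final) in 50mM Tris acetate pH 7.5, 10mM Mg acetate, 0.01% Tween-20, 0.05% BSA with 10uM D-luciferin and 10uM ATP. Compounds titrated qHTS. Luminescence imaged on CCD.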
* = called active by the depositor; i = inactive; ? = inconclusive; / = no result given; [ ] = remark or other dose. Rows were chosen to be rich in hits. Some 11% of all compounds tested hit in one or more screens of this group. Unless noted, calls come from the whole dose curve; as a rule, active = well fitted curve in the direction sought with a large enough effect; inconclusive = small, poorly fitted or top-dose-only effect, or another doubt; inactive = no such curve, though single readings can be large; an effect the other way counts as inactive or inconclusive. % is set by controls: 0 for no effect and ±100 for the full control effect; potency is the fitted concentration of half-maximal effect.

SMILES	NPR1 antag	HEK cytotox	3T3 cytotox	FLuc inh
CC(C)N1C[C@@H](CO)[C@H](c2nc(-c3cccnc3)no2)C1	3%	?	-6%	20µM*
CN1CCCN(C(=O)Cc2ccccc2F)c2ccccc21	1%	?	?	i
COc1ccc(Nc2ccnc(N3CCC(NC(=O)c4ccccc4)CC3)n2)cc1	/	35µM*	?	/
Cn1cc(-c2cnc3[nH]cc(CC(=O)Nc4cccc(F)c4)c3c2)cn1	-23%[70.6 µM]	45µM*	?	i
COc1ccc(NC(=O)N2CCC[C@H]2c2nc(-c3ccc(F)cc3)n[nH]2)c(OC)c1	/	-5%	-17%	/
COc1ccc(Nc2ccnc(N3CCC(NC(=O)c4cccc(Cl)c4)CC3)n2)cc1	/	14µM*	28µM*	/
CC(C)C(=O)Nc1ccc(C2(C(=O)NCc3ccc(F)c(Cl)c3)CCC2)cc1	-2%	79µM*	35µM*	i
CCOC(=O)C1(Cc2ccc(F)cc2F)CCCN(C(=O)Nc2ccc3c(c2)OCO3)C1 (stereo not drawn)	-1%	?	?	?
COc1ccc(CN2Cc3[nH]nc(-c4cccnc4OC)c3CC2=O)cc1	1%[70.6 µM]	71µM*	?	i
CNC(=O)CCn1ncc2cc(OCc3ccccc3-c3cccc(OC)c3)ccc21	-12%[70.6 µM]	79µM*	?	45µM*
COc1cccc(NC(=O)c2cnc3c(c2)N(C(=O)Cc2ccccc2OC)CCC3)c1	-2%[70.6 µM]	100µM*	-23%[138 µM]	?
COc1cccc(Nc2ncc(-c3cccc(N(C)C)c3)c3c2OCC3)c1	?	-66%[172 µM]	?	?
Cc1ccc(Nc2ccnc(N3CCC(C(=O)NCCCc4ccccc4)CC3)n2)cc1	/	?	13µM*	/
CCc1cccc2c(C(CC(=O)NCCC(C)C)c3cccc(OC)c3OC)c[nH]c12 (stereo not drawn)	-1%	45µM*	?	i
Cc1ccc(-c2cccc(CN3CCCC(NC(=O)c4ccccc4)C3)c2)cc1Cl (stereo not drawn)	/	-23%	-24%	/
O=C(c1ccccc1)N1CCCN(c2cc(-c3ccc(Cl)cc3)[nH]n2)CC1	-18%	?	?	i
C#CCNC(=O)c1cc(-c2ccc(C(F)(F)F)cc2)nc2c1cnn2C	/	25µM*	?	/
CN1CCN(C(=O)c2ccnc(-c3nnc4ccc(N(C)c5ccccc5)nn34)c2)CC1	4%[70.6 µM]	-2%[172 µM]	10µM*	i
CN(Cc1ccc(-c2ccccc2)cc1)Cc1cccnc1	8.9µM*	?	?	50µM*
COc1ccccc1-c1ccc(CN2CCC(NC(=O)Nc3ccccc3F)C2)cc1 (stereo not drawn)	/	28µM*	16µM*	/
c1cc(-c2noc([C@@H]3Cc4nc[nH]c4CN3CC3CCCCC3)n2)ccn1	-6%[70.6 µM]	?	79µM*	i
O=C(c1ccccc1)N1CCC2(CC1)CCN(CCc1ccccc1)c1ccccc1O2	-6%	40µM*	?	i
COc1ccc(-c2ccc(C(=O)N3CCN(C(=O)c4ccc(F)cc4)CC3)cc2)nn1	/	4%	0%	/
COc1ccccc1CC(=O)N1CCCc2ncc(C(=O)Nc3ccccn3)cc21	-3%[70.6 µM]	?	-5%[138 µM]	i
CC(=O)N[C@H]1C[C@@H](Cc2cc(CN(C)c3ccccc3)on2)C1(C)C	-14%[70.6 µM]	79µM*	-22%[174 µM]	i
SMILES	NPR1 antag	HEK cytotox	3T3 cytotox	FLuc inh
O=C1N(CC2CCC2)CCCC1(O)CNCC1CCCCC1 (stereo not drawn)	-1%	-12%	-21%	i
COc1cccc(-c2noc(-c3ccc(NCCCSC)nc3)n2)c1OC	?	?	?	25µM*
O=C(Nc1cccc(C(F)(F)F)c1)c1cc(-c2ccc[nH]2)n[nH]1	-24%	-5%	-3%	?
COc1ccc(Nc2ccnc(N3CCN(C(=O)c4ccc(C)cc4)CC3)n2)cc1	/	13µM*	32µM*	/
COc1ccc(CN2C=C(C(=O)OCc3nc(-c4cccc(C)c4)no3)C(C)=NS2(=O)=O)cc1	?	?	-28%	?
O=[S+]1([O-])NCC2(CCN(CC3CCCC3)CC2)Oc2ncccc21	/	-23%	-19%	/
Cn1nc(C2CC2)cc1NC(=O)C1CC1	/	-5%[230 µM]	-19%[174 µM]	/
CC1=C[C@@H](CN2CCN(CCO)CC2)[C@H](C(C)C)C[C@H]1Cc1nnc(-c2ccc(N(C)C)cc2)o1	1%	14µM*	20µM*	i
CC1=C[C@@H](CN2CCC(O)CC2)[C@H](C(C)C)C[C@H]1Cc1nnc(-c2ccc(N(C)C)cc2)o1	5%	?	40µM*	i
COc1ccc(-c2ccc(C(=O)NCc3cccnc3)cc2)nn1	/	-18%[172 µM]	8.9µM*	/
O[C@H]1[C@H](NCC2CCCCC2)[C@H]2CO[C@H](O2)[C@@H]1N1CCC(Cc2ccccc2)CC1	-3%[70.6 µM]	40µM*	32µM*	i
O=C(Cc1ccc(F)cc1)N1CCCN(c2ccc3nnc(C4CC4)n3n2)CC1	/	i	-3%	/
Cc1cnc(CCNC(=O)C2CCCC2)n1Cc1ccc(F)cc1	4%	-19%	-20%	i
Cc1ccc(-c2cccc(CN3CCCC(NC(=O)NC4CCCC4)C3)c2)cc1Cl (stereo not drawn)	/	5%	-18%	/
COc1cccc(NC(=O)c2ccc(CN3C(=O)NC4(CCOCC4)C3=O)cc2)c1	-3%	?	3%	?
O=C(N1CCOCC1)N1CCN(c2ccc3nnc(-c4ccccc4)n3n2)CC1	/	i	-20%	/
CC(=O)Nc1cccc(-c2cc(-c3c(C)noc3C)c3cncn3c2)c1	-20%[70.6 µM]	?	?	i
O=C(COc1ccccc1)N1CC(CO)C2(CCNCC2)C1 (stereo not drawn)	/	-12%	-18%	/
CN(CC(=O)N1CCC(CCOc2ccccc2F)C1)S(=O)(=O)c1ccc2c(c1)oc(=O)n2C (stereo not drawn)	-23%	40µM*	?	i
COc1ccc(C(=O)NC2CCN(c3cc(-c4ccc(Cl)cc4)[nH]n3)C2)c(OC)c1 (stereo not drawn)	-27%	45µM*	35µM*	i
O[C@H]1CC[C@@H](Cc2cc(COc3ccccc3)on2)O[C@@H]1CNC1CCOCC1	-1%[70.6 µM]	-6%[172 µM]	-16%[174 µM]	i
COC1CN(c2cccc(F)c2)C12CCN(C(=O)NCCc1ccccc1)CC2 (stereo not drawn)	3%	50µM*	?	i
CCN(CC)C(=O)CCc1c(C)nn(-c2ccccc2)c1Oc1cccc(F)c1	-14%	?	?	i
CC1=C[C@@H](CN2CCOCC2)[C@H](C(C)C)C[C@H]1Cc1nnc(-c2ccccc2F)o1	-20%[70.6 µM]	89µM*	?	i
COC(=O)[C@@H]1Cc2ncn(Cc3ccc(Cl)cc3)c2CN1S(=O)(=O)c1cccc2c(N(C)C)cccc12	-5%	?	?	i
O=C1CCCN1CCCN1C(=O)[C@@H]2C[C@@H](O)CN2C2(CN(C3Cc4ccccc4C3)C2)C1=O	3%	2%	-3%	i
COc1ccccc1/C=C/CN1CCCC(CNC(=O)COc2ccccc2OC)C1 (stereo not drawn)	1%	?	?	i
O=C(NC1CCCN(c2cc(-c3ccc(F)cc3)[nH]n2)C1)c1c[nH]c2ccccc12 (stereo not drawn)	-23%	?	?	22µM*
